Assay results reported in PubChem BioAssay AID875 (National Center for Advancing Translational Sciences (NCATS), 2007).
The whole screen tested about 75,000 compounds, of which about 35 (0.05%) were called active. The sample holds actives, similar compounds and a random draw of the others, so the mix is not that of the screen. Values without a mark were called inactive. Calls come from the whole dose curve; as a rule, active = well fitted inhibition curve with a large enough effect; inconclusive = small, poorly fitted or top-dose-only effect; inactive = no such curve, though single readings can be large or run the other way.

What follows are compounds tested against Breast cancer type 1 susceptibility protein (Homo sapiens) (UniProt P38398) (assay: qHTS Assay for Inhibitors of BRCT-Phosphoprotein Interaction (Green Fluorophore)). Conditions: BRCA1 BRCT-phosphopeptide binding, green fluorescence polarization; series mostly up to 76.9 µM; activity change, negative = inhibition: at the top concentration.
Breast cancer type 1 susceptibility protein (Homo sapiens), sequence (P38398 whole entry, looked up): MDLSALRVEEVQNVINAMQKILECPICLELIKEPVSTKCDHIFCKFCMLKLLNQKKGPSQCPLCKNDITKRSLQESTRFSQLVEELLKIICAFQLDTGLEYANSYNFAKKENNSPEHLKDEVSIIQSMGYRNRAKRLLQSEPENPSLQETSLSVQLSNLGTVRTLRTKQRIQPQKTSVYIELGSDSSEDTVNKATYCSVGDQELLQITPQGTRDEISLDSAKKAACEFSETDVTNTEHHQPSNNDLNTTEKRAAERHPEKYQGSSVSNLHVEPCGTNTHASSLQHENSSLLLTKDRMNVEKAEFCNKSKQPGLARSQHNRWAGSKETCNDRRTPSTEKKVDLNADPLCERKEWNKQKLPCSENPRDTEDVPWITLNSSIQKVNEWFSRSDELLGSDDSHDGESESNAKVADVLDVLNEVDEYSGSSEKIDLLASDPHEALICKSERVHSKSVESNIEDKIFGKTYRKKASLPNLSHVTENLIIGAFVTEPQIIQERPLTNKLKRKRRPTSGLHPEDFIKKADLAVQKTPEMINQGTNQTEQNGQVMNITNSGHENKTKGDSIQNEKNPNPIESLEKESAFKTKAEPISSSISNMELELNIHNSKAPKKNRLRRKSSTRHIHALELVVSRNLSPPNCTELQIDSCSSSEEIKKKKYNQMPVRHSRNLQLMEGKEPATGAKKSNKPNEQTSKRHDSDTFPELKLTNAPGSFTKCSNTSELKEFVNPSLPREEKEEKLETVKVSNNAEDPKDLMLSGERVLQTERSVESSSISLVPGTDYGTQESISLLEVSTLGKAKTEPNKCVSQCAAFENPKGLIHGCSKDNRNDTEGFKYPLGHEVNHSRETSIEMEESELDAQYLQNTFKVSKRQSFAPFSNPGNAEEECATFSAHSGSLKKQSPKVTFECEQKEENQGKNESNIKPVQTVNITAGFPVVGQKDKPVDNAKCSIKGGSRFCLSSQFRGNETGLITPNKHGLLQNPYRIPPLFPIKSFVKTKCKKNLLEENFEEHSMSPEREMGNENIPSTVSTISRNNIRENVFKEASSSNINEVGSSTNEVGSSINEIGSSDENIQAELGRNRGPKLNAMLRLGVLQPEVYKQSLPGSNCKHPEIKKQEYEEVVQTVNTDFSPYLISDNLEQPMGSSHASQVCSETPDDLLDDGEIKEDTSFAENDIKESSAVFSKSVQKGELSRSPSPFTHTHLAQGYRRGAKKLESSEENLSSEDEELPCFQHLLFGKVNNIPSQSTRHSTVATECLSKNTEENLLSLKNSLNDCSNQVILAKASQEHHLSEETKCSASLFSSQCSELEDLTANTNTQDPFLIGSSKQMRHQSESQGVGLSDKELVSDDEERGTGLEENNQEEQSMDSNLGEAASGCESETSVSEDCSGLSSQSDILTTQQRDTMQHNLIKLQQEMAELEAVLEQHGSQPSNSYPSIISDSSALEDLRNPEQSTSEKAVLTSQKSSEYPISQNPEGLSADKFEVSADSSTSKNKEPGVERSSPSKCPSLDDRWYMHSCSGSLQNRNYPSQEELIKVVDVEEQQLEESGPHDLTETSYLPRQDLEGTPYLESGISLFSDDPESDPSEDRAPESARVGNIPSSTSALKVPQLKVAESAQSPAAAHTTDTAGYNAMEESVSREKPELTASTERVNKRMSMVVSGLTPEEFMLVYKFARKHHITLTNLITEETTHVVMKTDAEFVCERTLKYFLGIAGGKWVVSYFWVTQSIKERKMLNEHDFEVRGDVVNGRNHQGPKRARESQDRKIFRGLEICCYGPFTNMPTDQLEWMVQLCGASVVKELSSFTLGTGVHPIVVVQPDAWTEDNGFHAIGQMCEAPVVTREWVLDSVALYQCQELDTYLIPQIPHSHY
Procedure: NIH Molecular Libraries Screening Centers Network [MLSCN]
NIH Chemical Genomics Center [NCGC]
PI Name: Natarajan, Amarnath; University of Texas
A complex of BRCT (C-terminal portion of BRCA1, MW ~35 kDa, His-tagged) and fluorescently labeled pBACH1 phosphorylated 10 aa peptide fragment of BACH1, a helicase implicated in DNA repair, is incubated with library members. Inhibitors of BRCT-pBACH1 binding are detected by a decrease in the fluorescence polarization (FP) of the fluorophore. In order to minimize the effect of fluorescence artifacts and to increase the overall robustness of the screen, the compound library members were incubated in separate reactions with fluorescein labeled probe-protein complexes. Protein and labeled probes were supplied by Dr. Amarnath Natarajan, Department of Pharmacology and Toxicology, University of Texas Medical Branch Galveston, TX.
Assay Buffer: 16mM Na2HPO4, 4 mM NaH2PO4, 150 mM NaCl, 1 mM EDTA, 1 mM DTT, 0.02% NaN3, and 0.01% Tween 20 at pH 7.3.
100 nM labeled decapeptide/250 nM protein in columns 1, 2, 5 - 48. Titration of unlabeled decapeptide control (from 10 mM, then 1:2 dilution in duplicate) pin-transferred to column 2, rows 1 to 16. Column 1 is neutral.
Three uL of reagents were dispensed to 1536-well Greiner black solid-bottom plates. Compounds and controls (23 nL) were transferred
via Kalypsys PinTool. The plates were incubated for 12 min at room temperature, and then read on ViewLux (Perkin-Elmer) High throughput CCD imager using FITC for the fluorescein-labeled decapeptide probe polarization filter sets. During dispense, reagent bottles were kept submerged into 4 deg C water bath and all liquid lines were covered with aluminum foil to minimize probe and protein degradation. All screening operations were performed on a Kalypsys robotic system (Kalypsys, Inc., San Diego, CA) containing one RX-130 and two RX-90 anthropomorphic robotic arms. The timing and order of assay plates passing through the screening system were adjusted such that each compound library plate was assayed against the fluorescein- and rhodamine-labeled assay systems at immediately adjacent time points.
Potency is the fitted concentration of half-maximal effect.

SMILES	activity change, negative = inhibition	Potency
C[C@H](CCC(=O)O)[C@H]1CC[C@@H]2[C@H]3CC[C@H]4C[C@H](O)CC[C@@]4(C)[C@@H]3CC[C@@]21C	-0.353% [at 15.4 µM]	–
O=c1c(O)c(-c2ccc(O)cc2)oc2ccccc12	-3.22% [at 3.08 µM]	–
CCOc1cc(S(=O)(=O)NCc2ccc3c(c2)OCO3)ccc1F	0.095%	–
CCS(=O)(=O)N(C)[C@@H]1c2cc(C#N)ccc2OC(C)(C)[C@H]1O	inactive	–
CC1=C(C(=O)Nc2ccccc2)C(c2cccs2)C(C#N)=C(SCC#N)N1 (stereo not given)	32.1%	–
CCN(CC)C(=O)CSc1nnc(-c2cnccn2)n1-c1ccc(C)cc1	-1.51%	–
Cc1ccc(C(=O)Nc2ccccc2C(=O)NC2CCCCC2)cc1S(=O)(=O)N1CCOCC1	1.27%	–
c1csc(-c2cn3c(n2)SCC3)c1	2.19%	–
CC(=O)O[C@]1(C(C)=O)CC[C@@H]2[C@@H]3C=C(C)C4=CC(=O)CC[C@@]4(C)[C@H]3CC[C@]21C	0.539% [at 34.4 µM]	–
CCNS(=O)(=O)c1ccc(NC(=O)Nc2cccc(OC)c2)cc1	0.136%	–
O=C(Nc1ccccc1N1CCCCC1)c1ccc2nccnc2c1	-0.0677%	–
O=C(Nc1ccc(S(=O)(=O)N2CCCC2)cc1Cl)C1=COCCO1	0.643%	–
O=S(=O)(/C=C/c1ccccc1)NCCc1ccccn1	-2.8%	–
COc1ccc(NC(=O)CSc2nnc(-c3cccs3)n2Cc2ccco2)cc1OC	-1.04%	–
CCC1=C(OC(=O)N(CC)CC)N2C(=O)OC(=NCCc3c[nH]c4ccccc34)[C@]2(C)[C@H]2C1=CC[C@H]1C(=O)N(CC)C(=O)[C@H]12	-2.62%	–
Cc1cc(NC(=O)COC(=O)c2ccc(F)c(S(=O)(=O)N3CCOCC3)c2)no1	-1.52%	–
Cn1c(=O)n(C)c2cc(CNc3ccc(N4CCOCC4)c(C(=O)O)c3)ccc21	1.12%	–
CCCN1[C@H](C(=O)OC)C[C@@]2(O)[C@@H](O)[C@@H](O)[C@@H](O)C[C@@H]12	-0.469%	–
CN(CCOc1ccc(CC2SC(=O)NC2=O)cc1)c1ccccn1 (stereo not given)	-0.73% [at 3.08 µM]	–
CCOc1ccc2[nH]c(=O)c(CN(Cc3nnnn3CCc3ccccc3)CC3CCCO3)cc2c1 (stereo not given)	2.17%	–
O=C(c1csnn1)N1CCC[C@@]2(CCN(Cc3nccs3)C2)C1	-1.37%	–
Cc1ccc(S(=O)(=O)C(C#N)c2nc3ccccc3nc2N2CCCC2)cc1C (stereo not given)	8.83%	–
COc1ccc(OC)c(C(=O)c2ccc(C(=O)O)cc2)c1	-0.882%	–
CCOC(=O)C1=C(CNC2CCCCC2)NC(=O)NC1c1cc(C)ccc1C (stereo not given)	0.587%	–
Cn1c(=O)c2c(ncn2CC(=O)N2CCN(c3ccccc3)CC2)n(C)c1=O	-2.15%	–

SMILES	activity change, negative = inhibition	Potency
Cc1ccc(S(=O)(=O)N2CCC(C(=O)N[C@@H](C)C(=O)NCCc3ccccc3)CC2)cc1	-2.76%	–
O=C(NCCCN1CCOCC1)c1cc(-c2ccc(Cl)cc2)on1	-2.41%	–
O=C(CN1CCN(C(=O)c2ccco2)CC1)Nc1ccc(Cl)c(C(F)(F)F)c1	2.17%	–
CCOC(=O)C(C)Oc1cccc2c(=O)n(CC(=O)N3CCc4ccccc43)ccc12 (stereo not given)	-1.66%	–
Cc1ccc(-c2noc(-c3ccccc3C(=O)NCC3CCCO3)n2)cc1 (stereo not given)	0.548%	–
Cc1occc1C(=O)Nc1cccc(Cn2cccn2)c1	0.791%	–
CCc1c(C)nc2cc(-c3cccs3)[nH]n2c1=O	2.29%	–
O=C(CSc1nnc(-c2cccnc2)n1Cc1ccco1)c1ccc(Cl)c(Cl)c1	-7.89%	–
Cc1c2cnn(-c3ccccc3)c(=O)c2c(C)n1CCCC(=O)N1CCN(C)CC1	-0.857%	–
Cn1cnc2c1c(=O)n(Cc1c(Cl)cccc1Cl)c(=O)n2C	1.6%	–
S=c1[nH]nc(SCc2ccccc2Cl)c2[nH]cnc12	-0.607% [at 15.4 µM]	–
CS(=O)(=O)c1ccc2nc(NC(=O)C3C4C=CC(C4)C3C(=O)O)sc2c1 (stereo not given)	-1.62%	–
Cc1csc(-c2nc3ccccc3n2C)n1	-11.7%	–
CCCC(NC(=O)c1ccccc1)c1nc2ccccc2n1Cc1ccc(C(=O)OC)o1 (stereo not given)	-2.15%	–
CC(=O)c1ccc(-n2nnnc2SCC(=O)N2CCN(C(=O)c3ccco3)CC2)cc1	0.328%	–
CC(C(=O)Nc1ccccc1-c1ccccc1)N1CCOCC1 (stereo not given)	1.04%	–
COC(=O)[C@@H]1C[C@@]2(O)[C@H](O)[C@H](O)[C@H](O)C[C@H]2N1Cc1ccc(C)s1	-1.79%	–
CCOC(=O)C1C(=O)OC2(CCCC2)C1C(=O)OCC (stereo not given)	-2.01%	–
CC(=O)c1nc(N2C(=O)C3CC=C(C)CC3C2=O)sc1C (stereo not given)	0.509%	–
Cc1ccc(S(=O)(=O)NC(=O)NN2C[C@H]3CCC[C@@H]3C2)cc1	0.42% [at 34.4 µM]	–
Cc1ccc(C)c(NC(=O)C2CC(=O)N(C(C)C)C2)c1 (stereo not given)	-0.457%	–
Cc1ccc(NC(=O)CN2CCC3(O)CCCCC3C2c2ccc3c(c2)OCO3)c(C)c1 (stereo not given)	-4.21%	–
O=C(CCC(=O)N1CCN(S(=O)(=O)c2ccccc2)CC1)NC1CCCc2ccccc21 (stereo not given)	-0.237%	–
Cc1cc(NCc2ccco2)n2c(nc3ccccc32)c1C#N	-0.0952%	–
COC(=O)c1ccc(C23CC4(C2)[C@H](CN(Cc2cccnc2)[C@@H]4c2ccccc2)C3c2ccc(Cl)nc2)cc1 (stereo not given in full)	-1.12%	–

SMILES	activity change, negative = inhibition	Potency
COC(=O)c1ccc(CN(c2ccccc2OC)S(=O)(=O)c2cccs2)o1	-0.914%	–
O=C1c2ccccc2S(=O)(=O)N1CC(O)Cn1c2ccccc2c2ccccc21 (stereo not given)	-1.72%	–
CC(=O)OCC(=O)[C@@]1(O)CCC2C3CCC4=CC(=O)CC[C@@]4(C)[C@]3(F)C(O)C[C@]21C (stereo not given in full)	-2.43% [at 3.08 µM]	–
CCCCCOC(=O)NCCOC(=O)Nc1ccc(C(=O)OCC)cc1	-3.13%	–
N#Cc1c(NC(=O)CSc2nc3ccccc3c(=O)n2Cc2ccco2)sc2c1CCCC2	0.27%	–
O=C1OC(C(O)CO)C(O)=C1O (stereo not given)	-0.826% [at 3.08 µM]	–
Cc1c(S(=O)(=O)O)ccc(N=Nc2c(O)c(C(=O)O)cc3ccccc23)c1Cl	-3.5% [at 15.4 µM]	–
C=CCn1c(COc2ccccc2C)nnc1SCC(=O)O	-0.75%	–
CCOC(=O)N1CCN(C(=O)C2CC(c3ccc(F)cc3)=NO2)CC1 (stereo not given)	-2.29%	–
O=C(O)[C@H](CCc1ccccn1)c1ccccc1	0.305% [at 15.4 µM]	–
CCOC(=O)/C=c1\s/c(=C\c2ccccc2OC)c(=O)n1CC(=O)N1CCOCC1	-0.845%	–
CN(C)CCOC(=O)C(c1ccccc1)C1(O)CCCC1 (stereo not given)	-1.8% [at 3.08 µM]	–
CCc1c(O)nc(SCC(=O)N2CCCCC2)n(-c2ccccc2C)c1=O	-0.89%	–
Nc1ccc2c3c(cccc13)C(=O)NC2=O	–	12.6 µM (active)
O=c1[nH]nc(CSCc2ccccc2Cl)[nH]1	-1.6%	–
COCc1nc2ccccc2n1Cc1ccccc1Br	-0.882%	–
Cc1cc(C)c(S(=O)(=O)NCCCN2CCOCC2)cc1Br	-2.07%	–
Cc1nnc(NC2=NCCCCC2)o1	-1.75%	–
O=S(=O)(NCc1cccnc1)c1ccc(Br)s1	-1.17%	–
Cn1c(N)c(C(=O)COC(=O)c2cc(C(F)(F)F)nc3c(C(F)(F)F)cccc23)c(=O)n(C)c1=O	-3.55%	–
O=C(O)C1CCN1C1CCCCC1 (stereo not given)	-0.829%	–
c1ccc(-c2noc(-c3cccs3)n2)nc1	-2.54%	–
O=C(NCC12CC3CC(C1)CC(CNC(=O)N1CCCC1)(C3)C2)N1CCCC1	-0.336%	–
COc1ccc2c(=O)cc(-c3ccccc3)oc2c1O	-2.2%	–
CC1(C)OC2CC(=O)OC[C@@]23C1CC(=O)[C@]1(C)C3CC[C@@]2(C)C(c3ccoc3)OC(=O)C3O[C@@]321 (stereo not given in full)	-3.56%	–
